Experimental data published in the supplement of paper PMC10849652.
Targets with a hit are over-represented here; the source holds about 7,900 in all. About 0.6% of all pairs of compound and target were hits. A number with no mark means an inactive call.

What follows are targets tested with NC(=O)Nc1cc(-c2cccc(F)c2)sc1C(=O)N[C@H]1CCCNC1 (assay: log2 fold change, soluble protein after heating vs DMSO (PISA); higher = thermal stabilisation; K562 cells, 10 uM, 30 min; active = over 0.2 and 3.5 SD of the protein, either way, in both replicates (recomputed)).
Outline: (§1)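 K562 cells at 2×10^6 cells/mL were exposed to 10 μM compound for 30 min, then aliquots were heated for 3 min across 48°C-58°C, pooled, and extracted in PBS containing 0.5% NP-40 at 4°C. The supernatant after 21,000xg for 90 min was taken as soluble protein and measured by TMTpro 16plex LC-MS/MS with channel sums equalised. Thermal stability is reported relative to control samples, with values from duplicates. Fold changes are given on a log2 scale.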

Sequence of UniProt P51532 (P51532 whole entry, looked up): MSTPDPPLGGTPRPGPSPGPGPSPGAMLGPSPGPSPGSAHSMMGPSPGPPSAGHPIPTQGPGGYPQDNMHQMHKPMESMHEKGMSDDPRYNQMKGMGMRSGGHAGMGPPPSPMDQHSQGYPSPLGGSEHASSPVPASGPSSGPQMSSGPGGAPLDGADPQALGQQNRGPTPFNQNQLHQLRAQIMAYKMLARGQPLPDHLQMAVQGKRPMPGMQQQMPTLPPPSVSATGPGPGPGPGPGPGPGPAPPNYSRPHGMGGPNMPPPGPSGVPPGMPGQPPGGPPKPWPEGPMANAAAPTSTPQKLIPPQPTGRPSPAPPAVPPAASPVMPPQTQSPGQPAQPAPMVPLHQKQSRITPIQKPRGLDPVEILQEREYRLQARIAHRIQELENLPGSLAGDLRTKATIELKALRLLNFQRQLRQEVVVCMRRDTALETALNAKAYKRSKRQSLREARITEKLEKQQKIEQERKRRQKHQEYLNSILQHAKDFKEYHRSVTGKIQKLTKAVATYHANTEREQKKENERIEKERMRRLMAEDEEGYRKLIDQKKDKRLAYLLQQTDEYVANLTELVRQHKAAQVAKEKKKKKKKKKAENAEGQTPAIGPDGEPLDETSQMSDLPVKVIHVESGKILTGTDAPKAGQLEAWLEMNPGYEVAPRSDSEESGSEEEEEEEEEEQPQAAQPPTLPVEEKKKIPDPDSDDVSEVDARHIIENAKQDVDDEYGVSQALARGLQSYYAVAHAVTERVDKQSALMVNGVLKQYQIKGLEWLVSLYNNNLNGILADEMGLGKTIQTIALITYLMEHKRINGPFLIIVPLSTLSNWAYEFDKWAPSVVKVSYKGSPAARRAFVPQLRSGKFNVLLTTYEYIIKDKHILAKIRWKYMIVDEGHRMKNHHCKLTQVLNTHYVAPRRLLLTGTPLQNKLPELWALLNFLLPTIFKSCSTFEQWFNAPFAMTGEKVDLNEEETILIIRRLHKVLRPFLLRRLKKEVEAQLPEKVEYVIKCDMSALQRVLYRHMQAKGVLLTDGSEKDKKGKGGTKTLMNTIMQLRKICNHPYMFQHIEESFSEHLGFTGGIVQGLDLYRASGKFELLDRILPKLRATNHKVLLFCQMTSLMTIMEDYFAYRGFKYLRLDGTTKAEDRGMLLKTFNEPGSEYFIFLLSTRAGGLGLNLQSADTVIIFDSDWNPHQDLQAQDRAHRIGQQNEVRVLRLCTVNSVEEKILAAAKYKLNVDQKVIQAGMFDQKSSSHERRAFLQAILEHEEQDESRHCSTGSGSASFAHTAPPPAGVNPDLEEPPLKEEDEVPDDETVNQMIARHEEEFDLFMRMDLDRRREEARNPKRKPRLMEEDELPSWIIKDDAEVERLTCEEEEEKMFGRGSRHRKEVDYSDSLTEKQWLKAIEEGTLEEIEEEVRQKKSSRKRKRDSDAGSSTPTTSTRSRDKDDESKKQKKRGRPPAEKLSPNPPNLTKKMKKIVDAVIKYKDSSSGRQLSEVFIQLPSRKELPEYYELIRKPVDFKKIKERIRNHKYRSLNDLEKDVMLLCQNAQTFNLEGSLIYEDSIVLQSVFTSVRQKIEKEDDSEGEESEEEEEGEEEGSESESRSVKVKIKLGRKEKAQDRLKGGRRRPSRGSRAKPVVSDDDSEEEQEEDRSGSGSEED
Sequence of UniProt O15400 (O15400 whole entry, looked up): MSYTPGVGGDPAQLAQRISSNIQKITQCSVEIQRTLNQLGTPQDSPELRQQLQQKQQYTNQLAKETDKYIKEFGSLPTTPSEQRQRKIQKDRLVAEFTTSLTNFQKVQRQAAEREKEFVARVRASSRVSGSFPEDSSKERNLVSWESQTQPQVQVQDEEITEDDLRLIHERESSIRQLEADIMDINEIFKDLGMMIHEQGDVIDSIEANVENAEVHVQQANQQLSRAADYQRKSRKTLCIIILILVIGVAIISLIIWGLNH
Sequence of UniProt Q15833 (Q15833 whole entry, looked up): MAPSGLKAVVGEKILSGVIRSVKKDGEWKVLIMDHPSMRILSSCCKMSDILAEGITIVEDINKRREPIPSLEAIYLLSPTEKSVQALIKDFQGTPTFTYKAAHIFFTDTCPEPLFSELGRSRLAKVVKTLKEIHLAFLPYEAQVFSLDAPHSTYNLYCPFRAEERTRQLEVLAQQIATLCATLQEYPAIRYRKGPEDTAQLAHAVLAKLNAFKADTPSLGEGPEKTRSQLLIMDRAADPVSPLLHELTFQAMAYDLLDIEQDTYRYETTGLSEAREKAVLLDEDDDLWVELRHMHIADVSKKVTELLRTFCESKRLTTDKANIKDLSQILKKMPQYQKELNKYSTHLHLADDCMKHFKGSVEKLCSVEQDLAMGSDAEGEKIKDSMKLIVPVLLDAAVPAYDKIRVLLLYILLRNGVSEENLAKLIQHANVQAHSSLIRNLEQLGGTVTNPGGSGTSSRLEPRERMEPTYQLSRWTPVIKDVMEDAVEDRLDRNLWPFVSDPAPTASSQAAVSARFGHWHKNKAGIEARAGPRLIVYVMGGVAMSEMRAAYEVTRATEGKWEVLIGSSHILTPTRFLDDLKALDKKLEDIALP
Sequence of UniProt P12931 (P12931 whole entry, looked up): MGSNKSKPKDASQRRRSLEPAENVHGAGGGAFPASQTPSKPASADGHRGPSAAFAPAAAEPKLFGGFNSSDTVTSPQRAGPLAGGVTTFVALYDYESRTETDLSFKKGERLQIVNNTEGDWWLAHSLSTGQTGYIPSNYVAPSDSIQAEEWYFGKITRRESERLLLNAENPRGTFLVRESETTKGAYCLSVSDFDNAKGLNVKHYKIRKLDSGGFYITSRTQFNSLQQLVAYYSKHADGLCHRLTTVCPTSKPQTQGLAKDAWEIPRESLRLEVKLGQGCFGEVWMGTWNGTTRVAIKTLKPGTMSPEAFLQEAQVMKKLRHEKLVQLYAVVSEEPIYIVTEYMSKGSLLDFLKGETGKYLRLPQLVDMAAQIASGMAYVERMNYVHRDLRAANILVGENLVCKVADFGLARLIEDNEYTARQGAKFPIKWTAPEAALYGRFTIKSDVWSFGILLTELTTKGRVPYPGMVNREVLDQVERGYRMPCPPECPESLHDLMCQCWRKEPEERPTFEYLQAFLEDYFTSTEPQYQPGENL
Sequence of UniProt Q96BZ9 (Q96BZ9 whole entry, looked up): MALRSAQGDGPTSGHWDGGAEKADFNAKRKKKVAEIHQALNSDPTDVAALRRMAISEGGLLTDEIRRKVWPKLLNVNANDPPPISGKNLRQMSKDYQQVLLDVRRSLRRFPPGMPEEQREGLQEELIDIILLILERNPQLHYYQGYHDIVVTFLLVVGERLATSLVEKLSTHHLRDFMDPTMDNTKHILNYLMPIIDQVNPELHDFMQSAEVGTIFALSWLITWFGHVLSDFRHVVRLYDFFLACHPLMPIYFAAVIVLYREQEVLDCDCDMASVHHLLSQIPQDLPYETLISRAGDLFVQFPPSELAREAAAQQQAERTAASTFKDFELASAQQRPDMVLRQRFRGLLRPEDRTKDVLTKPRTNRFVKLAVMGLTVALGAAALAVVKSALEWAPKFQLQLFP
Sequence of UniProt P30626 (P30626 whole entry, looked up): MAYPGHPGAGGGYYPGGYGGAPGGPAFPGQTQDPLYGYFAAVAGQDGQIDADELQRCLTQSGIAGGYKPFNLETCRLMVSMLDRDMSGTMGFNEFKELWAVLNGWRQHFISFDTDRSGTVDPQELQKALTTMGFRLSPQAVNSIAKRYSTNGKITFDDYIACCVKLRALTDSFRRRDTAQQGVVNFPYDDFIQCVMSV
Sequence of UniProt Q9H2K8 (Q9H2K8 whole entry, looked up): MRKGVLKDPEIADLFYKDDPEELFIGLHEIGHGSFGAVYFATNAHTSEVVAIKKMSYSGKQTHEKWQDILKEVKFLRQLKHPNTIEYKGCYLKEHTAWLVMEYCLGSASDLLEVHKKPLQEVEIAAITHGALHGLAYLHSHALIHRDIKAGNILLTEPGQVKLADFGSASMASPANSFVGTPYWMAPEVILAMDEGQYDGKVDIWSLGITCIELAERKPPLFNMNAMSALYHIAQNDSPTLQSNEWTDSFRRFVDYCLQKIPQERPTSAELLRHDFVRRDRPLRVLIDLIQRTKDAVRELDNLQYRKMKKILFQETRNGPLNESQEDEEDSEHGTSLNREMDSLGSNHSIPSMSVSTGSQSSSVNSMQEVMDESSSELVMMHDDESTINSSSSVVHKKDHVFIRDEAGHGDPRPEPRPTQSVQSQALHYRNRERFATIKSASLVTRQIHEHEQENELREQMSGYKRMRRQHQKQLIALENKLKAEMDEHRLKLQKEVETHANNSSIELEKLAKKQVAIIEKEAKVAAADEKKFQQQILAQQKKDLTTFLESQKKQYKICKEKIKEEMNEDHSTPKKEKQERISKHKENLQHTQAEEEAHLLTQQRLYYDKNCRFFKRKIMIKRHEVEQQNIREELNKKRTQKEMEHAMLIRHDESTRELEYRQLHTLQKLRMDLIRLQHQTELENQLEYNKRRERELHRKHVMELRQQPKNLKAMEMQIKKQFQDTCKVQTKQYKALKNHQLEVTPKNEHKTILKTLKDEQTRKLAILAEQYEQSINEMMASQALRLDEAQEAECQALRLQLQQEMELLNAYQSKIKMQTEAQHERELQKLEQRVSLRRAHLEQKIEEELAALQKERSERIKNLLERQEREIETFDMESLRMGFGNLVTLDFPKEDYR
Sequence of UniProt Q9BYN0 (Q9BYN0 whole entry, looked up): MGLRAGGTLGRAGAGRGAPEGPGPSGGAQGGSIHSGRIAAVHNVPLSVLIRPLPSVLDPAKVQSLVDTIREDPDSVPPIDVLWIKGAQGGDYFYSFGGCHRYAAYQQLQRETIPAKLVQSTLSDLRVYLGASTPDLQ
Sequence of UniProt Q13247 (Q13247 whole entry, looked up): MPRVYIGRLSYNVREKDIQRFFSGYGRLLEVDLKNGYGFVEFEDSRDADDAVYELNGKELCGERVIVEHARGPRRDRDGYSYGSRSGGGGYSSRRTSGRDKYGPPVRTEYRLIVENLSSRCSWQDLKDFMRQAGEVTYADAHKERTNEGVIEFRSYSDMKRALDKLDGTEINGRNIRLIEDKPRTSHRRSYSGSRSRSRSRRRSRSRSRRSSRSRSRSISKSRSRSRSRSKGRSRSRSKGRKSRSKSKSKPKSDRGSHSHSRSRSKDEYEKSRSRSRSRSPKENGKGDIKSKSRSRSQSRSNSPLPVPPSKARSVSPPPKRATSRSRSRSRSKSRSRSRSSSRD

Target	log2 fold change
SYNE2 isoform 2 (UniProt Q8WXH0)	-0.229
SPAG9 (UniProt O60271)	-0.042
SRFBP1 (UniProt Q8NEF9)	0.038
SMC5 (UniProt Q8IY18)	0.057
SLC38A7 (UniProt Q9NVC3)	-0.017
SLC30A10 (UniProt Q6XR72)	-0.035
TK1 (UniProt K7ERV3)	-0.127
SMCHD1 (UniProt A6NHR9)	-0.085
SLC44A2 isoform 2 (UniProt Q8IWA5)	-0.086
SYNE1 (UniProt Q8NF91)	-0.006
TENT5C (UniProt Q5VWP2)	-0.095
SRCAP (UniProt Q6ZRS2)	-0.079
TBC1D20 isoform 3 (UniProt Q96BZ9)	-0.062
STK11IP (UniProt Q8N1F8)	0.098
SMAD2 (UniProt Q15796)	-0.184
STXBP2 isoform 3 (UniProt Q15833)	-0.084
TGFBR1 isoform 2 (UniProt P36897)	0.029
STK38L (UniProt Q9Y2H1)	-0.046

Target	log2 fold change
STARD3 (UniProt Q14849)	0.014
SRC isoform 2 (UniProt P12931)	-0.578 (active)
SRSF6 (UniProt Q13247)	-0.06
TFAM (UniProt Q00059)	-0.079
SLC39A11 (UniProt Q8N1S5)	0
TM9SF4 (UniProt Q92544)	0.024
SLC25A38 (UniProt Q96DW6)	0.035
SSBP4 (UniProt Q9BWG4)	0.177
TAOK3 (UniProt Q9H2K8)	-0.013
SRI (UniProt P30626)	-0.014
SNX15 (UniProt Q9NRS6)	0.106
SRXN1 (UniProt Q9BYN0)	-0.013
STX7 (UniProt O15400)	0.036
SMARCA4 (UniProt P51532)	-0.144
TATDN2 (UniProt Q93075)	-0.115
TACC2 (UniProt O95359)	-0.013
SOAT1 (UniProt P35610)	-0.073
SP1 (UniProt P08047)	-0.017

The targets below were run with NC(=O)c1cnc(N[C@@H]2CCCC[C@@H]2N)nc1Nc1cccc(-n2nccn2)c1 in the same assay as above.
Outline: as §1

Target	log2 fold change
SYNE2 isoform 2 (UniProt Q8WXH0)	-0.172
SPAG9 (UniProt O60271)	-0.13
SRFBP1 (UniProt Q8NEF9)	0.198
SMC5 (UniProt Q8IY18)	-0.034
SLC38A7 (UniProt Q9NVC3)	0.002
SLC30A10 (UniProt Q6XR72)	0.088
TK1 (UniProt K7ERV3)	-0.054
SMCHD1 (UniProt A6NHR9)	-0.352
SLC44A2 isoform 2 (UniProt Q8IWA5)	0.168
SYNE1 (UniProt Q8NF91)	-0.031
TBC1D20 isoform 3 (UniProt Q96BZ9)	0.052
STK11IP (UniProt Q8N1F8)	-0.412
SMAD2 (UniProt Q15796)	-0.064
STXBP2 isoform 3 (UniProt Q15833)	-0.066
SPIRE1 (UniProt Q08AE8)	-0.025
TGFBR1 isoform 2 (UniProt P36897)	0.072
STK38L (UniProt Q9Y2H1)	-0.015
STARD3 (UniProt Q14849)	0.079

Target	log2 fold change
SRC isoform 2 (UniProt P12931)	0.006
SRSF6 (UniProt Q13247)	0.038
TEX30 (UniProt Q5JUR7)	-0.101
TFAM (UniProt Q00059)	-0.006
SLC39A11 (UniProt Q8N1S5)	-0.027
TM9SF4 (UniProt Q92544)	0.064
SLC25A38 (UniProt Q96DW6)	-0.068
SSBP4 (UniProt Q9BWG4)	0.041
TAOK3 (UniProt Q9H2K8)	-0.149
SRI (UniProt P30626)	0.081
SNX15 (UniProt Q9NRS6)	-0.135
SRXN1 (UniProt Q9BYN0)	-0.364
STX7 (UniProt O15400)	-0.02
SMARCA4 (UniProt P51532)	-0.056
TATDN2 (UniProt Q93075)	0.003
TACC2 (UniProt O95359)	-0.027
SOAT1 (UniProt P35610)	-0.049
SP1 (UniProt P08047)	0.011
